The results in this text go back to publication PMC11006913.

Common to all, as to assay: PBM; 200 nM protein, PBS
Conditions in all cases: dsDNA, one strand shown

The target of test [1] is HESX1 (Homo sapiens, UniProt Q9UBX0 95-180, R165K).
Test [2] deals with CRX (Homo sapiens, UniProt O43186 26-111).
The target in test [3] is HESX1 (Homo sapiens, UniProt Q9UBX0 95-180).
The target of test [4] is CRX (Homo sapiens, UniProt O43186 26-111, E42D).
For test [5], the target named is HESX1 (Homo sapiens, UniProt Q9UBX0 95-180, R109Q).
Sequence of HESX1 (Homo sapiens, UniProt Q9UBX0 95-180, R109Q) (Q9UBX0 95-180 R109Q): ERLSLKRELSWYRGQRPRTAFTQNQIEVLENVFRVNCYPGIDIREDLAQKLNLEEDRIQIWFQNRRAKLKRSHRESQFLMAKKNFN
Test [6] addresses HESX1 (Homo sapiens, UniProt Q9UBX0 95-180, P111T).
The target in test [7] is HESX1 (Homo sapiens, UniProt Q9UBX0 95-180, F115L).
Sequence of HESX1 (Homo sapiens, UniProt Q9UBX0 95-180, F115L) (Q9UBX0 95-180 F115L): as the sequence (Q9UBX0 95-180 R109Q) above, with Q15R, F21L counted along it
The target in test [8] is CRX (Homo sapiens, UniProt O43186 26-111, R41L).
Sequence of CRX (Homo sapiens, UniProt O43186 26-111, R41L) (O43186 26-111 R41L): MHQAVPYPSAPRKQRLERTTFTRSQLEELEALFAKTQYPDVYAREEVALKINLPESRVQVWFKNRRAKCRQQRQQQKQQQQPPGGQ
The target of test [9] is T1, SIX6 (Homo sapiens, UniProt O95475 114-200, L167I).
T1 sequence: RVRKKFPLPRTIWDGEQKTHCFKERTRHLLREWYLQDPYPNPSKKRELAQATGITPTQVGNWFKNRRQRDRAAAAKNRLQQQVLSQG

The target of test [10] is T2, SIX6 (Homo sapiens, UniProt O95475 114-200, L143V).
T2 sequence: T1 sequence with L30V, I54L

The target in test [11] is T3, SIX6 (Homo sapiens, UniProt O95475 114-200, H141N).
T3 sequence: T1 sequence with H28N, I54L

Test [12] addresses T4, SIX6 (Homo sapiens, UniProt O95475 114-200, T165P).
T4 sequence: T1 sequence with T52P, I54L

Test [13] addresses T5, SIX6 (Homo sapiens, UniProt O95475 114-200, L167M).
T5 sequence: T1 sequence with I54M

Test [14] addresses T6, SIX6 (Homo sapiens, UniProt O95475 114-200, L143M).
T6 sequence: T1 sequence with L30M, I54L

For test [15], the target named is T7, SIX6 (Homo sapiens, UniProt O95475 114-200, L143I).
T7 sequence: T1 sequence with L30I, I54L

Test [16] has as its target T8, SIX6 (Homo sapiens, UniProt O95475 114-200, T165G).
T8 sequence: T1 sequence with T52G, I54L

Test [17] addresses T9, SIX6 (Homo sapiens, UniProt O95475 114-200, T139Q).
T9 sequence: T1 sequence with T26Q, I54L

Test [18] concerns the target T10, SIX6 (Homo sapiens, UniProt O95475 114-200, T165A).
T10 sequence: T1 sequence with T52A, I54L

For test [19], the target named is T11, SIX6 (Homo sapiens, UniProt O95475 114-200, L167V).
T11 sequence: T1 sequence with I54V

The target of test [20] is T12, SIX6 (Homo sapiens, UniProt O95475 114-200).
T12 sequence: T1 sequence with I54L

In test [21] the target is T13, SIX6 (Homo sapiens, UniProt O95475 114-200, T165I).
T13 sequence: T1 sequence with T52I, I54L

For test [22], the target named is T14, VENTX (Homo sapiens, UniProt O95231 78-163, R121Q).
T14 sequence: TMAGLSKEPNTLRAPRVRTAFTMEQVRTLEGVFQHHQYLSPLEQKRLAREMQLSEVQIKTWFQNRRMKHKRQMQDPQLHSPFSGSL

The target in test [23] is T15, VENTX (Homo sapiens, UniProt O95231 78-163).
T15 sequence: T14 sequence with Q44R

Test [24] deals with T16, VENTX (Homo sapiens, UniProt O95231 78-163, Y115F).
T16 sequence: T14 sequence with Y38F, Q44R

Test [25] deals with T17, NKX2-6 (Homo sapiens, UniProt A6NCS4 118-204).
T17 sequence: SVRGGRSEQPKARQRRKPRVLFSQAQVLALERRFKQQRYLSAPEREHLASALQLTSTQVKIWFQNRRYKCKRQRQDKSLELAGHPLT

Test [26] deals with T18, NKX2-6 (Homo sapiens, UniProt A6NCS4 118-204, F151L).
T18 sequence: T17 sequence with F34L

Test [27] addresses HOXB9 (Homo sapiens, UniProt P17482 171-250, T197M).
The target in test [28] is ALX4 (Homo sapiens, UniProt Q9H161 200-286).
Sequence of ALX4 (Homo sapiens, UniProt Q9H161 200-286) (Q9H161 200-286): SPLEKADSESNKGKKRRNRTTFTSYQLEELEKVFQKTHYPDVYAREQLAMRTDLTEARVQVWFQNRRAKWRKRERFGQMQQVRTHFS
The target in test [29] is PRRX1 (Homo sapiens, UniProt P54821 80-166, F113S).
Sequence of PRRX1 (Homo sapiens, UniProt P54821 80-166, F113S) (P54821 80-166 F113S): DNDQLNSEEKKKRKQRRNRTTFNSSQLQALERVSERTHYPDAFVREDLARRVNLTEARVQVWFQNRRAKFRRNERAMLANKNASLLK
Test [30] deals with ALX4 (Homo sapiens, UniProt Q9H161 200-286, Q225E).
Sequence of ALX4 (Homo sapiens, UniProt Q9H161 200-286, Q225E) (Q9H161 200-286 Q225E): as the sequence (Q9H161 200-286) above, with Q26E counted along it
Test [31] addresses HOXB9 (Homo sapiens, UniProt P17482 171-250).
For test [32], the target named is MSX2 (Homo sapiens, UniProt P35548 130-214, R199I).
Sequence of MSX2 (Homo sapiens, UniProt P35548 130-214, R199I) (P35548 130-214 R199I): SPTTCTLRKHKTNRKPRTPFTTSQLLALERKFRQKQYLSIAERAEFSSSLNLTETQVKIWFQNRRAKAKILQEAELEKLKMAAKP
Test [33] has as its target ALX1 (Homo sapiens, UniProt Q15699 118-204, L144V).
The target of test [34] is ALX1 (Homo sapiens, UniProt Q15699 118-204, L144R).
Sequence of ALX1 (Homo sapiens, UniProt Q15699 118-204, L144R) (Q15699 118-204 L144R): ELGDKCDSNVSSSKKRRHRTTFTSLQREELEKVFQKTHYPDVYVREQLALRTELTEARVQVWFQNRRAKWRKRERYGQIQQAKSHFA
The target of test [35] is MSX2 (Homo sapiens, UniProt P35548 130-214).
Sequence of MSX2 (Homo sapiens, UniProt P35548 130-214) (P35548 130-214): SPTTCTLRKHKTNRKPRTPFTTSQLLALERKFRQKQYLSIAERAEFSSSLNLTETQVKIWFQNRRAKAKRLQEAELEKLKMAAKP
Test [36] has as its target PROP1 (Homo sapiens, UniProt O75360 56-141).
The target of test [37] is PROP1 (Homo sapiens, UniProt O75360 56-141, R99H).
Sequence of PROP1 (Homo sapiens, UniProt O75360 56-141, R99H) (O75360 56-141 R99H): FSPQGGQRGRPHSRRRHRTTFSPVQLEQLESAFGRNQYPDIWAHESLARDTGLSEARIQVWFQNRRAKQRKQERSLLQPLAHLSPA
Test [38] deals with ALX3 (Homo sapiens, UniProt O95076 139-225, L168Q).
Sequence of ALX3 (Homo sapiens, UniProt O95076 139-225, L168Q) (O95076 139-225 L168Q): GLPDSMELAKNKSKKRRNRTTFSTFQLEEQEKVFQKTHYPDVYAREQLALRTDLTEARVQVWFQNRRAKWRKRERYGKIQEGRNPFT
In test [39] the target is HOXB9 (Homo sapiens, UniProt P17482 171-250, R186Q).
Sequence of HOXB9 (Homo sapiens, UniProt P17482 171-250, R186Q) (P17482 171-250 R186Q): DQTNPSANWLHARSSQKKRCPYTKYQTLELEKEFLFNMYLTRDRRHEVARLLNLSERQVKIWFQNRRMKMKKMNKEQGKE
Test [40] deals with ALX3 (Homo sapiens, UniProt O95076 139-225, L168V).
Sequence of ALX3 (Homo sapiens, UniProt O95076 139-225, L168V) (O95076 139-225 L168V): as the sequence (O95076 139-225 L168Q) above, with Q30V counted along it
The target of test [41] is PROP1 (Homo sapiens, UniProt O75360 56-141, F88S).
Sequence of PROP1 (Homo sapiens, UniProt O75360 56-141, F88S) (O75360 56-141 F88S): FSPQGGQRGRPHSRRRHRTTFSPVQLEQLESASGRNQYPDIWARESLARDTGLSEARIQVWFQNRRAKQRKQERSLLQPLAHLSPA
Test [42] concerns the target MSX2 (Homo sapiens, UniProt P35548 130-214, F161Y).
For test [43], the target named is PRRX1 (Homo sapiens, UniProt P54821 80-166).
Sequence of PRRX1 (Homo sapiens, UniProt P54821 80-166) (P54821 80-166): as the sequence (P54821 80-166 F113S) above, with S34F counted along it

Substitutions are numbered along the chain they refer to.

Sequence of HESX1 (Homo sapiens, UniProt Q9UBX0 95-180, P111T) (Q9UBX0 95-180 P111T): as the sequence (Q9UBX0 95-180 R109Q) above, with Q15R, P17T counted along it
Sequence of HESX1 (Homo sapiens, UniProt Q9UBX0 95-180, R165K) (Q9UBX0 95-180 R165K): as the sequence (Q9UBX0 95-180 R109Q) above, with Q15R, R71K counted along it
Sequence of HESX1 (Homo sapiens, UniProt Q9UBX0 95-180) (Q9UBX0 95-180): as the sequence (Q9UBX0 95-180 R109Q) above, with Q15R counted along it
Sequence of HOXB9 (Homo sapiens, UniProt P17482 171-250, T197M) (P17482 171-250 T197M): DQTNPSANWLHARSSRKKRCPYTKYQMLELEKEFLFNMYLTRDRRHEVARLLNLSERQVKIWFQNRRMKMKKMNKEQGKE
Sequence of MSX2 (Homo sapiens, UniProt P35548 130-214, F161Y) (P35548 130-214 F161Y): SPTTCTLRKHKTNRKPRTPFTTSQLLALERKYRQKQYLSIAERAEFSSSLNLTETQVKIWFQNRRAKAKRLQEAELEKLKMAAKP
Sequence of CRX (Homo sapiens, UniProt O43186 26-111) (O43186 26-111): as the sequence (O43186 26-111 R41L) above, with L16R counted along it
Sequence of PROP1 (Homo sapiens, UniProt O75360 56-141) (O75360 56-141): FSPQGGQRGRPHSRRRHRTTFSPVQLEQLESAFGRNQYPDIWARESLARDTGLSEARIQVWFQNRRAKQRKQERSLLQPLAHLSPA
Sequence of ALX1 (Homo sapiens, UniProt Q15699 118-204, L144V) (Q15699 118-204 L144V): as the sequence (Q15699 118-204 L144R) above, with R27V counted along it
Sequence of CRX (Homo sapiens, UniProt O43186 26-111, E42D) (O43186 26-111 E42D): as the sequence (O43186 26-111 R41L) above, with L16R, E17D counted along it
Sequence of HOXB9 (Homo sapiens, UniProt P17482 171-250) (P17482 171-250): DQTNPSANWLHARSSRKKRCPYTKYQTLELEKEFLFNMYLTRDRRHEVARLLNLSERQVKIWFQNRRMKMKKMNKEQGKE

Turning to AGGCCCGC, the binding signal is 6.43 upbm affinity estimate (log intensity, higher = more binding, comparable within an allelic series) in the test with HESX1 [1]; 8.17 upbm affinity estimate (log intensity, higher = more binding, comparable within an allelic series) in the test with CRX [2]; 6.37 upbm affinity estimate (log intensity, higher = more binding, comparable within an allelic series) with HESX1 [3]; 8.1 upbm affinity estimate (log intensity, higher = more binding, comparable within an allelic series) with CRX [4]; 6.38 upbm affinity estimate (log intensity, higher = more binding, comparable within an allelic series) in the test with HESX1 [5]; 6.39 upbm affinity estimate (log intensity, higher = more binding, comparable within an allelic series) with HESX1 [6]. Besides, the binding signal with HESX1 [7] is 6.43 upbm affinity estimate (log intensity, higher = more binding, comparable within an allelic series); with CRX [8], 8.27 upbm affinity estimate (log intensity, higher = more binding, comparable within an allelic series).
Turning to CGCGTAGC, the binding signal is 6.51 upbm affinity estimate (log intensity, higher = more binding, comparable within an allelic series) with HESX1 [1]; 9.05 upbm affinity estimate (log intensity, higher = more binding, comparable within an allelic series) in the test with SIX6 [9]; 8.9 upbm affinity estimate (log intensity, higher = more binding, comparable within an allelic series) with SIX6 [10]; 9.02 upbm affinity estimate (log intensity, higher = more binding, comparable within an allelic series) with SIX6 [11]; 9.03 upbm affinity estimate (log intensity, higher = more binding, comparable within an allelic series) with SIX6 [12]; 8.94 upbm affinity estimate (log intensity, higher = more binding, comparable within an allelic series) with SIX6 [13]. In addition, the binding signal with SIX6 [14] was 8.94 upbm affinity estimate (log intensity, higher = more binding, comparable within an allelic series); in the test with SIX6 [15], 8.99 upbm affinity estimate (log intensity, higher = more binding, comparable within an allelic series); in the test with SIX6 [16], 9.13 upbm affinity estimate (log intensity, higher = more binding, comparable within an allelic series); with HESX1 [3], 6.55 upbm affinity estimate (log intensity, higher = more binding, comparable within an allelic series); with SIX6 [17] it was 9.19 upbm affinity estimate (log intensity, higher = more binding, comparable within an allelic series); with SIX6 [18], 9.02 upbm affinity estimate (log intensity, higher = more binding, comparable within an allelic series). For the same sequence, the binding signal in the test with SIX6 [19] was 8.99 upbm affinity estimate (log intensity, higher = more binding, comparable within an allelic series); with HESX1 [5], 6.51 upbm affinity estimate (log intensity, higher = more binding, comparable within an allelic series); with SIX6 [20] it was 9 upbm affinity estimate (log intensity, higher = more binding, comparable within an allelic series); with SIX6 [21] it was 8.98 upbm affinity estimate (log intensity, higher = more binding, comparable within an allelic series); in the test with HESX1 [6], 6.44 upbm affinity estimate (log intensity, higher = more binding, comparable within an allelic series); with HESX1 [7], 6.54 upbm affinity estimate (log intensity, higher = more binding, comparable within an allelic series).
GTCCTGCA: the binding signal with HESX1 [1] was 6.29 upbm affinity estimate (log intensity, higher = more binding, comparable within an allelic series); in the test with VENTX [22], 8.28 upbm affinity estimate (log intensity, higher = more binding, comparable within an allelic series); in the test with VENTX [23] it was 8.28 upbm affinity estimate (log intensity, higher = more binding, comparable within an allelic series); with VENTX [24], 8.13 upbm affinity estimate (log intensity, higher = more binding, comparable within an allelic series); with HESX1 [3], 6.29 upbm affinity estimate (log intensity, higher = more binding, comparable within an allelic series); in the test with NKX2-6 [25], 9.59 upbm affinity estimate (log intensity, higher = more binding, comparable within an allelic series). Besides, the binding signal with HESX1 [5] is 6.46 upbm affinity estimate (log intensity, higher = more binding, comparable within an allelic series); with HESX1 [6], 6.46 upbm affinity estimate (log intensity, higher = more binding, comparable within an allelic series); with NKX2-6 [26] it was 9.4 upbm affinity estimate (log intensity, higher = more binding, comparable within an allelic series); with HESX1 [7], 6.53 upbm affinity estimate (log intensity, higher = more binding, comparable within an allelic series).
On to CGACGCGA, for which the binding signal with HESX1 [1] was 6.36 upbm affinity estimate (log intensity, higher = more binding, comparable within an allelic series); with VENTX [22], 7.97 upbm affinity estimate (log intensity, higher = more binding, comparable within an allelic series); with VENTX [23], 8.03 upbm affinity estimate (log intensity, higher = more binding, comparable within an allelic series); in the test with VENTX [24], 8.13 upbm affinity estimate (log intensity, higher = more binding, comparable within an allelic series); with HESX1 [3], 6.45 upbm affinity estimate (log intensity, higher = more binding, comparable within an allelic series); in the test with HESX1 [5], 6.44 upbm affinity estimate (log intensity, higher = more binding, comparable within an allelic series). For the same sequence, the binding signal in the test with HESX1 [6] is 6.38 upbm affinity estimate (log intensity, higher = more binding, comparable within an allelic series); in the test with HESX1 [7] it was 6.54 upbm affinity estimate (log intensity, higher = more binding, comparable within an allelic series).
As to AATAATTG, the binding signal in the test with HESX1 [1] was 12.3 upbm affinity estimate (log intensity, higher = more binding, comparable within an allelic series); with HOXB9 [27] it was 9.89 upbm affinity estimate (log intensity, higher = more binding, comparable within an allelic series); with ALX4 [28] it was 13.5 upbm affinity estimate (log intensity, higher = more binding, comparable within an allelic series); with PRRX1 [29], 11.2 upbm affinity estimate (log intensity, higher = more binding, comparable within an allelic series); with ALX4 [30], 12.8 upbm affinity estimate (log intensity, higher = more binding, comparable within an allelic series); with HESX1 [3], 12.4 upbm affinity estimate (log intensity, higher = more binding, comparable within an allelic series). For the same sequence, the binding signal in the test with HOXB9 [31] was 11.3 upbm affinity estimate (log intensity, higher = more binding, comparable within an allelic series); with MSX2 [32], 12.6 upbm affinity estimate (log intensity, higher = more binding, comparable within an allelic series); with ALX1 [33], 11.5 upbm affinity estimate (log intensity, higher = more binding, comparable within an allelic series); with ALX1 [34] it was 11.3 upbm affinity estimate (log intensity, higher = more binding, comparable within an allelic series); with MSX2 [35], 13.7 upbm affinity estimate (log intensity, higher = more binding, comparable within an allelic series); with PROP1 [36], 11 upbm affinity estimate (log intensity, higher = more binding, comparable within an allelic series). The binding signal with HESX1 [5] is 8.84 upbm affinity estimate (log intensity, higher = more binding, comparable within an allelic series); with PROP1 [37], 11.1 upbm affinity estimate (log intensity, higher = more binding, comparable within an allelic series); with ALX3 [38], 10.3 upbm affinity estimate (log intensity, higher = more binding, comparable within an allelic series); with HESX1 [6], 10.8 upbm affinity estimate (log intensity, higher = more binding, comparable within an allelic series); with HOXB9 [39], 11.1 upbm affinity estimate (log intensity, higher = more binding, comparable within an allelic series); with ALX3 [40], 9.75 upbm affinity estimate (log intensity, higher = more binding, comparable within an allelic series). Moreover, the binding signal with PROP1 [41] is 7.6 upbm affinity estimate (log intensity, higher = more binding, comparable within an allelic series); with MSX2 [42], 13.4 upbm affinity estimate (log intensity, higher = more binding, comparable within an allelic series); with HESX1 [7] it was 8.12 upbm affinity estimate (log intensity, higher = more binding, comparable within an allelic series); with PRRX1 [43], 13.2 upbm affinity estimate (log intensity, higher = more binding, comparable within an allelic series).
